Measured values reported in PubChem BioAssay (NCI).
The panel holds about 83,000 compounds, 20% with a hit somewhere; the sample as a whole holds those more often.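 Negative percent growth values reflect cell death: -40 means 40% of the cells present at the start died, and -100 means all died.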 A number with no mark means an inactive call. Calls of active or inactive are those of the source. How the source made its calls: active means growth percent below 10; inactive means the rest.

Test system: RPMI-8226 leukemia
Assay: NCI-60 one-dose screen, 48 h (100 = growth as untreated, 0 = no growth, -100 = all killed)
Settings: 10 µM unless noted

For `CN1CCN(CCCNC(=O)c2c3c(n4ccccc24)C(=O)c2ncccc2C3=O)CC1`, which growth is on record?
The growth was 29.4%.

With `CN1CCN(CC(=O)N(C)c2ccc(N=C(c3ccccc3)c3c(O)[nH]c4ccc([N+](=O)[O-])cc34)cc2)CC1` as the molecule, how does the growth read?
The growth was 82.7%.

With `CCCCCCCCNc1ncnc2c1ncn2Cc1nnc2c3ccccc3c(Cl)nn12` as the molecule, how does the growth read?
Its growth is 35.4%.

Which growth does the source give for `CC/C(=C(/c1ccc(Cl)cc1)c1ccc(OCCCN(C)C)cc1)c1ccc(OC)cc1` here?
Its growth is -41.3% (active).

With `CCN(CC)CCCNC(=O)c1c2c(n3ccccc13)C(=O)c1ncccc1C2=O` as the molecule, how does the growth read?
The growth was -23.8% (active).

With `CCCn1cnc2c(c1=N)C(c1ccc(Cl)cc1)c1sc3c(F)cccc3c1O2` (stereo not given) as the molecule, how does the growth read?
Its growth is 29.6%.

With `Cc1ccc(C23CCC(=O)N2CCc2cncn23)cc1` (stereo not given) as the molecule, how does the growth read?
Its growth is 100%.

Which growth does the source give for `O=C(COc1ccc(/C=C2\Oc3ccccc3C2=O)cc1)Nc1nccs1` here?
Its growth is 40.4%.

With `Cc1c(C(=O)C(SC(=S)N2CCOCC2)SC(=S)N2CCOCC2)nnn1-c1ccc([N+](=O)[O-])cc1` as the molecule, how does the growth read?
The growth was 90.1%.

How did the growth turn out when `O=[N+]([O-])c1ccc(Oc2cccc3c(Oc4ccc([N+](=O)[O-])cc4[N+](=O)[O-])cccc23)c([N+](=O)[O-])c1` was run?
The growth was 95.6%.

Which growth does the source give for `CN(C)CCOc1ccc(/C(=C(/CCCCCCCCCC[P+](c2ccccc2)(c2ccccc2)c2ccccc2)c2ccccc2)c2ccccc2)cc1` here?
Its growth is -48.3% (active).

For `CC1(C)CC[C@]2(CO)CC[C@]3(C)C(=CC[C@@H]4[C@@]5(C)CCNCC(C)(C)[C@@H]5CC[C@]43C)[C@@H]2C1`, which growth is on record?
Its growth is -26.1% (active).

Which growth does the source give for `O=c1oc2ccccc2cc1-c1nn(-c2ccccc2)cc1/C=N/Nc1nc(-c2ccccc2)c(N=Nc2ccccc2)s1` here?
Its growth is 63.1%.

With `COc1cc(/C=C2\CN(S(=O)(=O)c3ccc(C)cc3)C/C(=C\c3cc(CN4CCCC4)c(O)c(OC)c3)C2=O)cc(CN2CCCC2)c1O` as the molecule, how does the growth read?
Its growth is -34.6% (active).

Which growth does the source give for `Nc1ccc(Cl)c2c(=O)c3ccccc3[nH]c12` here?
The growth was 71%.

Which growth does the source give for `COC(=O)c1sc(-c2ccc(C)cc2)cc1O` here?
Its growth is 103%.

Which growth does the source give for `CCOC(=O)CSc1nc2sc3c(c2c(=O)n1-c1ccccc1)CCCCC3` here?
Its growth is 105%.

With `O=C1NCCS(=O)(=O)/C1=C\C=C\c1cccc(C(F)(F)F)c1` as the molecule, how does the growth read?
Its growth is -7.36% (active).

Which growth does the source give for `COc1cc(/C=C2\C(=O)N(CCOc3cc(O)c4c(=O)cc(-c5ccccc5)oc4c3)c3ccccc32)cc(OC)c1O` here?
The growth was 84.1%.

For `CNC1=C([N+](=O)[O-])C(c2ccc(OC)cc2)C(C#N)=C(c2ccc[nH]2)O1` (stereo not given), which growth is on record?
Its growth is 96.2%.

Which growth does the source give for `COc1cccc2cc(N(C)c3ncnc4ccccc34)ccc12` here?
The growth was -18.3% (active).

Which growth does the source give for `Cc1[nH]c(C(=O)Nc2ccc(C(N)=O)cc2OC(C)C)c(Cl)c1Cl` here?
The growth was 90.4%.

For `Nc1nc(N)c2c(n1)NC(c1cccc(Nc3ccnc4cc(C(F)(F)F)ccc34)c1)CC(c1ccc(Cl)cc1)=N2` (stereo not given), which growth is on record?
Its growth is -1.21% (active).

Which growth does the source give for `COC1=C(OC)C(=O)C(CCCCCCCCCCO)=C(C)C1=O` here?
Its growth is 76%.

Which growth does the source give for `O=C1c2c(c3c4cccnc4[nH]c3c3ccc4ccccc4c23)C(=O)N1O` here?
The growth was 16%.

For `CCN1CCN(C(=O)[C@]23CC[C@@H](C)[C@H](C)[C@@H]2C2=CC[C@@H]4[C@@]5(C)C/C(=C/c6ccncc6)C(=O)C(C)(C)[C@@H]5CC[C@@]4(C)[C@]2(C)CC3)CC1`, which growth is on record?
The growth was -29.5% (active).

`C=CC(=O)Nc1ccc2ncnc(Nc3cccc(NS(=O)(=O)CCC)c3Cl)c2c1` was tested. Which growth did it give?
The growth was 55.4%.

With `COc1ccccc1/C=C/C1=C(C)CCC(c2ccccc2OC)C1C` (stereo not given) as the molecule, how does the growth read?
Its growth is -4.33% (active).

With `CN(C)CCOc1nc2c3cc([N+](=O)[O-])ccc3nn2c2ccccc12` as the molecule, how does the growth read?
The growth was 41.8%.

How did the growth turn out when `COc1ccc(-c2nc(SCCC(C)C)nc(N/N=C(/C)c3ccc(N)cc3)c2C#N)cc1` was run?
Its growth is 93.3%.

`O=C(c1ccccc1)[C@@H](c1ccccc1)[C@]1(O)C(=O)Nc2ccccc21` was tested. Which growth did it give?
The growth was 100%.

Which growth does the source give for `CCOC(=O)C1=C(c2ccccc2)N=C2SC=C(c3cccc([N+](=O)[O-])c3)N2C1c1ccc(O)cc1` (stereo not given) here?
Its growth is 98%.

For `Cn1nc(-c2ccc(Cl)cc2)nc2c(=O)n(C)c(=O)nc1-2`, which growth is on record?
The growth was -22.7% (active).

For `COC1CC(O)C2=C(CC3C(/C(C)=C\CC=C(C)C)CCC3(C)O2)C1=O` (stereo not given), which growth is on record?
The growth was 93.6%.

`COc1cc(C(=O)/C=C/c2c(-c3cccs3)nc3sc(C)cn23)cc(OC)c1OC` was tested. Which growth did it give?
Its growth is 2.15% (active).

`CSc1nc(N)c2c(n1)NC(c1ccccc1)C1CCc3ccccc3C1=N2` (stereo not given) was tested. Which growth did it give?
Its growth is 36.6%.

`COC(=O)c1c(C)nc(C)c2c1C(=O)C(Br)=C(NCCCCO)C2=O` was tested. Which growth did it give?
The growth was 75.1%.

`COc1ccc(S(=O)(=O)Oc2ccc(-c3sc4cc(OS(=O)(=O)c5ccc(OC)cc5)ccc4c3C(=O)c3ccc(OCCN4CCCCC4)cc3)cc2)cc1` was tested. Which growth did it give?
Its growth is 109%.

For `C=C(c1ccc(C(=O)O)c(F)c1)c1cc2c(cc1C)C(C)(C)C=CC2(C)C`, which growth is on record?
Its growth is 26.3%.

`COc1cc(C2=Nc3c(N)nc(N)nc3NC(c3cccc(Nc4ccnc5cc(C(F)(F)F)ccc45)c3)C2)cc(OC)c1OC` (stereo not given) was tested. Which growth did it give?
Its growth is 10.8%.
